Drawing on PubChem BioAssay (NCATS), this text covers Potency, outcome and activity change, negative = cell killing for 40 molecules.

Several values for one entry are separate records, joined by “and”; a condition that tells them apart may be missing. Equal values may be shown once. Records with an inconclusive call do not appear. Entries that show only a call come without a potency. Values without a mark were called inactive. Activity calls are given as the source filed them. Calls follow the shape of the dose curve; as a rule, active = well fitted curve in the direction sought with a large enough effect; inconclusive = small, poorly fitted or top-dose-only effect, or another doubt; inactive = no such curve, though single readings can be large; an effect the other way counts as inactive or inconclusive.
Also: nearly all actives have a fitted effect of over 70% in size.

One experiment is described as follows: Primary qHTS for inhibitors of nuclear receptor binding SET domain protein 2 (NSD2) in an isogenic RCH-ACV NSD2 p.E1099K mutant (9B) (AID 1645876). The note with it: RCH-ACV NSD2 E1099K (9B) viability, CellTiter-Glo, 72 h; series mostly up to 44.9 µM.
On to `CC(=O)OC[C@@]12[C@@H](OC(C)=O)C[C@@H](C)[C@](C)([C@@H]3C[C@H]4C=CO[C@H]4O3)[C@H]1CCC[C@]21CO1`, for which the Potency result is “inactive”.

For the molecule `C[C@]12CCC(=O)C=C1[C@@H](O)C[C@@H]1[C@@H]2[C@@H](O)C[C@@]2(C)[C@H]1CC[C@]2(O)C(=O)CO`, the Potency result was “inactive”.

For the molecule `Cc1nnc(C(C)C)n1C1CC2CCC(C1)N2CCC(NC(=O)C1CCC(F)(F)CC1)c1ccccc1` (stereo not drawn), the Potency entry is “inactive”. Still for that read-out and setting: in the case of `CC1NC(=O)C(Cc2c[nH]c3ccccc23)NC1=O` (stereo not drawn) it was “inactive”; in that of `CC(=O)c1c(O)cc2cccc3c2c1CC(C)(O)O3` (stereo not drawn), “inactive”. Same read-out and setting: the entry for `CC(=O)O[C@@H]1C[C@@]23C[C@@]24CC[C@H](OC2OC[C@@H](O)[C@H](O)[C@H]2O)C(C)(C)[C@@H]4CC[C@H]3[C@]2(C)CC3OC4(C[C@@H](C)C3[C@@]12C)OCC1(C)OC14` (stereo partly drawn) is “inactive”. For the molecule `CC1(C)CC2C3=CCC4C5(C)CCC(OC6OC(CO)C(O)C(OC7OC(CO)C(O)C(OC8OC(CO)C(O)C(OC9OC(COC%10OC(CO)C(O)C(O)C%10O)C(O)C(O)C9O)C8O)C7O)C6O)C(C)(C)C5CCC4(C)C3(C)CCC2(C(=O)O)CC1O` (stereo not drawn), the outcome is “inactive [at 9.23 µM]”. On to `COc1cc(-c2cccc(O)c2)cc2c1OCO2`, for which the Potency entry is “inactive”. Still for that read-out and setting: in the case of `O=C(/C=C/c1ccc(O)cc1)OCC1=C[C@@H](O)[C@@H]2C=CO[C@@H](O[C@@H]3O[C@H](CO)[C@@H](O)[C@H](O)[C@H]3O)[C@H]12` it was “inactive”. The same measure, in the same setting: in the case of `COC1(CC(C)C)NC(=O)C(O)(Cc2ccccc2)NC1=O` (stereo not drawn) it was “inactive”. Still for that read-out and setting: the entry for `Cc1c(N2C(=O)c3ccc(C(=O)O)cc3C2=O)c(=O)n(-c2ccccc2)n1C` is “inactive”.

In the case of `CC1(C)C(O)CCC2(C)C1C(O)C=C1COC(=O)C12O` (stereo not drawn), the Potency entry was “inactive”. The same measure, in the same setting: in the case of `COc1cc(C(C)=O)ccc1O[C@@H]1O[C@H](CO[C@@H]2O[C@@H](C)[C@H](O)[C@@H](O)[C@H]2O)[C@@H](O)[C@H](O)[C@H]1O` it was “inactive”. With `CC1(CO)CC[C@]2(C(=O)O[C@@H]3O[C@H](CO)[C@@H](O)[C@H](O)[C@H]3O)CC[C@]3(C)C(=CCC4[C@@]5(C)CC[C@H](O[C@@H]6O[C@H](C(=O)O)[C@@H](O)[C@H](O)[C@H]6O)C(C)(C)C5CC[C@]43C)C2C1` (stereo partly drawn), the outcome is “inactive [at 9.23 µM]”.

As for `C=CC(C)(C)C12CC3C(=O)NC(Cc4cnc[nH]4)C(=O)N3C1Nc1ccccc12` (stereo not drawn), the Potency result is “inactive”. Still for that read-out and setting: the entry for `CC(C)=CCC/C(C)=C/CC/C(C)=C/CC[C@]1(C)CCc2cc(O)cc(C)c2O1` is “inactive”; for `COC12CC3C(C(C)C1=CC(=O)O2)C(O)C(OC(C)=O)C1C(C)(C)C(OC(C)=O)CCC31C` (stereo not drawn) it is “inactive”; for `COC(=O)C1=C[C@@H](O)[C@@H](O)[C@H](O[C@@H]2O[C@H](COC(=O)/C=C/c3ccccc3)[C@@H](O)[C@H](O)[C@H]2O)C1` it is “inactive”. The same measure, in the same setting: the entry for `O=C(O)CCc1cc2ccoc2cc1O[C@@H]1O[C@H](CO[C@@H]2OC[C@](O)(CO)[C@H]2O)[C@@H](O)[C@H](O)[C@H]1O` is “inactive”; for `C=C1[C@H]2[C@H](O[C@@H]3O[C@H](COC(=O)/C=C/c4cc(OC)c(O)c(OC)c4)[C@@H](O)[C@H](O)[C@H]3O)OC=C(C(=O)O)[C@H]2C[C@@H]1O` it is “inactive”. Take `C=C1C(O[C@@H]2O[C@H](CO)[C@@H](O)[C@H](O)[C@@H]2O)CC2C(C)(C)C(O)CCC2(C)C1CC/C(C)=C\CO` (stereo partly drawn): the Potency entry is “inactive”. On the same count and under the same terms, the entry for `COC(=O)C12C(=O)C(C)=C(O)C1(C)C(C)=CC1C34CCC(OC3=O)C(C)(C)C4CCC12C` (stereo not drawn) is “inactive”.

A further experiment is described as follows: Primary qHTS for inhibitors of nuclear receptor binding SET domain protein 2 (NSD2) in an RCH-ACV wild type WT cells (2C) (AID 1645877). Also: potency is read from the fitted curve at half-maximal effect. The note with it: RCH-ACV (leukaemia line) NSD2 WT (2C) viability, CellTiter-Glo, 72 h; series mostly up to 44.9 µM.
Turning to `C=C1C[C@]23C[C@H]1CC[C@H]2[C@@]12C=C[C@H](O)[C@@](C)(C(=O)O1)[C@H]2[C@@H]3C(=O)O`, the Potency entry is “inactive”. With `COc1ccc2c(c1)OC[C@]1(O)c3cc4c(cc3O[C@H]21)OCO4`, the Potency result was “inactive”.

As to `C/C=C1\[C@H](O[C@@H]2O[C@H](CO)[C@@H](O)[C@H](O)[C@H]2O)OC=C(C(=O)OC)[C@H]1CC(=O)OC`, the Potency entry is “inactive”.

In the case of `CO[C@H]1C=C2C(CC[C@H](O[C@@H]3O[C@H](CO)[C@@H](O)[C@@H](O)[C@H]3O)C2(C)C)[C@]2(C)CC[C@]3(C)C([C@H](C)C(O)C(C=C(C)C)O[C@@H]4O[C@H](CO)[C@@H](O)[C@@H](O)[C@H]4O)CC[C@@]3(C)C12` (stereo partly drawn), the outcome was “inactive [at 9.23 µM]”.

On to `COc1ccc([C@H]2Cc3cccc(O)c3C(=O)O2)cc1`, for which the Potency entry is “inactive”. Consider `COC(=O)C1=COC(O[C@@H]2O[C@H](CO)[C@@H](O)[C@H](O)[C@H]2O)/C(=C\COC(=O)c2ccc(OC3OC(CO)C(O)C(O)C3O)c(OC)c2)C1CC(=O)OCCc1ccc(O)cc1` (stereo partly drawn), for which the outcome was “inactive [at 9.23 µM]”. Regarding `CC1(C)CCCC2(C)C(CO)C3CCC2C31` (stereo not drawn), the Potency entry is “inactive”. Still for that read-out and setting: in the case of `CC1=C2CC3OC3(C)CCC3OC3(C)CC2OC1=O` (stereo not drawn) it was “inactive”. Same read-out and setting: the entry for `CC(=O)[C@@H]1CC[C@]2(C(=O)O)CC[C@]3(C)C(CCC4[C@@]5(C)CC[C@H](O)C(C)(C)C5CC[C@]43C)C12` (stereo partly drawn) is “inactive”; for `CN[C@@H]1[C@@H](O)[C@@H](O[C@@H]2[C@@H](O)[C@H](O[C@H]3O[C@H](CN)[C@@H](O)[C@H](O)[C@H]3O)[C@@H](N)C[C@H]2NC(=O)[C@@H](O)CN)OC[C@]1(C)O` it is “inactive”. Same read-out and setting: the figure for `NCc1ccc(OCCCc2sc(-c3ccc4c(c3)/C(=N/Nc3nc5ccccc5s3)CCC4)nc2C(=O)O)cc1` is 5.15 µM (active); for `N[C@H]1C[C@H]1c1ccc(-c2cccc(O)c2)cc1` it is “inactive”; for `C[C@@H]1CC[C@H]2C(C)(C)[C@H](O)[C@H](O)C[C@]2(C)[C@@]12Cc1c(O)cc3c(c1O2)CNC3=O` it is “inactive”.

For the molecule `O=C(O)C[C@H](O)C[C@H](O)/C=C/c1c(C2CC2)nc2ccccc2c1-c1ccc(F)cc1`, the Potency is 1.83 µM (active) and 934 nM (active). Consider `C[C@H]1[C@H](C)CC[C@]2(C(=O)O)CC[C@]3(C)C(=CC[C@@H]4[C@@]5(C)C[C@@H](O)[C@H](O)[C@@](C)(CO)[C@@H]5CC[C@]43C)[C@H]12`, for which the Potency entry is “inactive”. Still for that read-out and setting: the entry for `CCOC(=O)[C@H](CCc1ccccc1)N[C@@H](C)C(=O)N1C2CCCCC2C[C@H]1C(=O)O` (stereo partly drawn) is “inactive”; for `CCCCC(=O)OCC(=O)[C@]1(O)Cc2c(O)c3c(c(O)c2[C@@H](O[C@H]2C[C@H](NC(=O)C(F)(F)F)[C@H](O)[C@H](C)O2)C1)C(=O)c1c(OC)cccc1C3=O` it is 0.166 µM (active). With `CC(=O)O[C@@H]1C[C@]2(C)[C@@]3(CCC4[C@@]5(C)CC[C@H](O[C@@H]6O[C@H](C(=O)O)[C@@H](O)[C@H](O[C@@H]7O[C@H](CO)[C@H](O)[C@H](O)[C@H]7O[C@@H]7O[C@@H](C)[C@H](O)[C@@H](O)[C@H]7O[C@@H]7OC[C@](O)(CO)[C@H]7O)[C@H]6O[C@@H]6O[C@H](CO)[C@H](O)[C@H](O)[C@H]6O)C(C)(C)C5CC[C@]42C)O[C@@H](O)[C@]12C3CC(C)(C)[C@@H](OC(=O)/C=C/c1ccc(O)c(O)c1)[C@@H]2OC(=O)/C=C/c1ccccc1` (stereo partly drawn), the activity change, negative = cell killing is -4.25% [at 9.23 µM]. In the case of `CC(=O)OC[C@@]12[C@@H](OC(C)=O)C[C@@H](C)[C@](C)([C@@H]3C[C@H]4C=CO[C@H]4O3)[C@H]1CCC[C@]21CO1`, the Potency entry was “inactive”. Same read-out and setting: in the case of `C[C@]12CCC(=O)C=C1[C@@H](O)C[C@@H]1[C@@H]2[C@@H](O)C[C@@]2(C)[C@H]1CC[C@]2(O)C(=O)CO` it was “inactive”; in that of `Cc1nnc(C(C)C)n1C1CC2CCC(C1)N2CCC(NC(=O)C1CCC(F)(F)CC1)c1ccccc1` (stereo not drawn), “inactive”. On the same count and under the same terms, in the case of `CC1NC(=O)C(Cc2c[nH]c3ccccc23)NC1=O` (stereo not drawn) it was “inactive”. The same measure, in the same setting: the entry for `CC(=O)c1c(O)cc2cccc3c2c1CC(C)(O)O3` (stereo not drawn) is “inactive”; for `CC(=O)O[C@@H]1C[C@@]23C[C@@]24CC[C@H](OC2OC[C@@H](O)[C@H](O)[C@H]2O)C(C)(C)[C@@H]4CC[C@H]3[C@]2(C)CC3OC4(C[C@@H](C)C3[C@@]12C)OCC1(C)OC14` (stereo partly drawn) it is “inactive”. On to `CC1(C)CC2C3=CCC4C5(C)CCC(OC6OC(CO)C(O)C(OC7OC(CO)C(O)C(OC8OC(CO)C(O)C(OC9OC(COC%10OC(CO)C(O)C(O)C%10O)C(O)C(O)C9O)C8O)C7O)C6O)C(C)(C)C5CCC4(C)C3(C)CCC2(C(=O)O)CC1O` (stereo not drawn), for which the activity change, negative = cell killing is 4.6% [at 9.23 µM]. `COc1cc(-c2cccc(O)c2)cc2c1OCO2`: the Potency entry is “inactive”.

As to `O=C(/C=C/c1ccc(O)cc1)OCC1=C[C@@H](O)[C@@H]2C=CO[C@@H](O[C@@H]3O[C@H](CO)[C@@H](O)[C@H](O)[C@H]3O)[C@H]12`, the Potency entry is “inactive”. The same measure, in the same setting: the entry for `COC1(CC(C)C)NC(=O)C(O)(Cc2ccccc2)NC1=O` (stereo not drawn) is “inactive”; for `Cc1c(N2C(=O)c3ccc(C(=O)O)cc3C2=O)c(=O)n(-c2ccccc2)n1C` it is “inactive”.

In the case of `CC1(C)C(O)CCC2(C)C1C(O)C=C1COC(=O)C12O` (stereo not drawn), the Potency entry is “inactive”.

For `COc1cc(C(C)=O)ccc1O[C@@H]1O[C@H](CO[C@@H]2O[C@@H](C)[C@H](O)[C@@H](O)[C@H]2O)[C@@H](O)[C@H](O)[C@H]1O`, the Potency result was “inactive”. Take `CC1(CO)CC[C@]2(C(=O)O[C@@H]3O[C@H](CO)[C@@H](O)[C@H](O)[C@H]3O)CC[C@]3(C)C(=CCC4[C@@]5(C)CC[C@H](O[C@@H]6O[C@H](C(=O)O)[C@@H](O)[C@H](O)[C@H]6O)C(C)(C)C5CC[C@]43C)C2C1` (stereo partly drawn): the outcome is “inactive [at 9.23 µM]”. `C=CC(C)(C)C12CC3C(=O)NC(Cc4cnc[nH]4)C(=O)N3C1Nc1ccccc12` (stereo not drawn): the Potency entry was “inactive”. For the molecule `CC(C)=CCC/C(C)=C/CC/C(C)=C/CC[C@]1(C)CCc2cc(O)cc(C)c2O1`, the Potency entry was “inactive”. The same measure, in the same setting: in the case of `COC12CC3C(C(C)C1=CC(=O)O2)C(O)C(OC(C)=O)C1C(C)(C)C(OC(C)=O)CCC31C` (stereo not drawn) it was “inactive”; in that of `COC(=O)C1=C[C@@H](O)[C@@H](O)[C@H](O[C@@H]2O[C@H](COC(=O)/C=C/c3ccccc3)[C@@H](O)[C@H](O)[C@H]2O)C1`, “inactive”.
